Test results: PMC5700166
Numbering of substitutions follows the chain as printed.

Columns and labels:
Test in all cases: protein-binding microarray (PBM); PBM: ~300 nM protein, 6 mM HEPES pH 7.8, 80 mM KCl, 0.5 mM EDTA, 0.5 mM EGTA, 6% glycerol, 35 ng/ul poly-dIdC, 1% milk, 1 h, room temperature; Ap Aiptasia and Nv Nematostella (sea anemones) / Co Capsaspora / Aq Amphimedon (sponge) / Dm Drosophila / Hu human; RHD is the Rel homology domain; high values mean tight binding
Settings in all cases: dsDNA, one strand shown
[1] = biological target: T1, GST-Ap-NF-kB RHD (Exaiptasia pallida (Aiptasia), UniProt A0A913YAJ5 2-422)
T1 sequence: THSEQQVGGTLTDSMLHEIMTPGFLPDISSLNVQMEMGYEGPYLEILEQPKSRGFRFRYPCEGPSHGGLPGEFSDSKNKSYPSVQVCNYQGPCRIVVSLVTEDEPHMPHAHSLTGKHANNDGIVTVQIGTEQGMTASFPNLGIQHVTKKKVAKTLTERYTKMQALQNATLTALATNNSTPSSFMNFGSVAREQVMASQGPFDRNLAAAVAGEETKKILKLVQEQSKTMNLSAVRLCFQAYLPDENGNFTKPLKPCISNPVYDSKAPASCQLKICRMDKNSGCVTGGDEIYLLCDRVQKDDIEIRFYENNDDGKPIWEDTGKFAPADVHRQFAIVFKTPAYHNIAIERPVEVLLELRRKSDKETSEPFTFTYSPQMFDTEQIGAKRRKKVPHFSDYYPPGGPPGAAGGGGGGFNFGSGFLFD

[2] = biological target: T2, GST-Nv-NF-kB (Cys allele) (Nematostella vectensis, UniProt E5G601 2-411)
T2 sequence: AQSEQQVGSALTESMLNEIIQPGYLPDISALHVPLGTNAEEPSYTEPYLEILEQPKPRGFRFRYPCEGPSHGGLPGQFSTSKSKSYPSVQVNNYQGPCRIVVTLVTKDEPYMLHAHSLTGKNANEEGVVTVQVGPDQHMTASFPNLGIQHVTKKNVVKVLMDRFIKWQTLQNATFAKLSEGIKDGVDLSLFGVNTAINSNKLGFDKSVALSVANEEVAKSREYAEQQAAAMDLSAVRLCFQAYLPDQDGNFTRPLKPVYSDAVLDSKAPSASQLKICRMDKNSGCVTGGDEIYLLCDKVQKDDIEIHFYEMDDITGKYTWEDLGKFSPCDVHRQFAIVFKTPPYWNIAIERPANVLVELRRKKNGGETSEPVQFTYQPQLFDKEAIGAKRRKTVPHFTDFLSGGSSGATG

[3] = biological target: T3, GST-Co-NF-kB (Capsaspora owczarzaki, UniProt F1ARL5 200-546)
T3 sequence: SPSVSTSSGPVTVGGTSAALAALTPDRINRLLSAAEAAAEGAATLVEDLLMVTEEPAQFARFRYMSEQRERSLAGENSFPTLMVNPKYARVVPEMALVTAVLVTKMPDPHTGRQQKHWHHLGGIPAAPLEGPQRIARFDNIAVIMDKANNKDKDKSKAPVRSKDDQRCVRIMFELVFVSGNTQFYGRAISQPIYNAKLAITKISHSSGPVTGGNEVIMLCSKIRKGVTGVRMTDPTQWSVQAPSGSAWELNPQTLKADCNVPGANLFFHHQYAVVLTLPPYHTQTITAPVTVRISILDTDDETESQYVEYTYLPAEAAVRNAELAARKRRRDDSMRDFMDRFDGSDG

[4] = biological target: T4, GST-Dm-Relish (Drosophila melanogaster, UniProt Q94527 99-473)
T4 sequence: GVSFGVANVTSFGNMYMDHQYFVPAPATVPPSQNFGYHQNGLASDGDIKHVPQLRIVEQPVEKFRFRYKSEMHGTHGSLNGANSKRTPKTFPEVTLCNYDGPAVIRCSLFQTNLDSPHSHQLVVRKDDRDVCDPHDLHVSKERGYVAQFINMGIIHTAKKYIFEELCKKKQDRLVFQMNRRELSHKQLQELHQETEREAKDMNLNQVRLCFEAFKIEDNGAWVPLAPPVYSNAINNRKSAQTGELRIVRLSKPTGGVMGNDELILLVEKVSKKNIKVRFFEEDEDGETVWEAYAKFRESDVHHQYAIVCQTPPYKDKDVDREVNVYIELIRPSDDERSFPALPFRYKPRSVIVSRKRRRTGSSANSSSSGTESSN

[5] = biological target: T5, GST-Aq-NF-kB (Amphimedon queenslandica, UniProt A9Y5G7 2-389)
T5 sequence: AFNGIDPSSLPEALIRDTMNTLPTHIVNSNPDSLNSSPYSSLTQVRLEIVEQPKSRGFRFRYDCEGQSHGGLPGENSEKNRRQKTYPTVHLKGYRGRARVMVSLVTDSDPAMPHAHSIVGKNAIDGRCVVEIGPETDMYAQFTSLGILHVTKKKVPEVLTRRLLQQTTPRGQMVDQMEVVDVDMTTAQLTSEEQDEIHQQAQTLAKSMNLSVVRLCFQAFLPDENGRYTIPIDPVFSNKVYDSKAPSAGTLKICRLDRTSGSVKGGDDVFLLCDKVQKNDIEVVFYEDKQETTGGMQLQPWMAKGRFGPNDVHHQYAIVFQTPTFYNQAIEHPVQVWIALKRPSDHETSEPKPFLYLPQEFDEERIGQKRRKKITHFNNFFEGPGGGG

[6] = biological target: GST-Hu-p50 (Homo sapiens, UniProt P19838 7-356)
Chain of GST-Hu-p50 (P19838 7-356): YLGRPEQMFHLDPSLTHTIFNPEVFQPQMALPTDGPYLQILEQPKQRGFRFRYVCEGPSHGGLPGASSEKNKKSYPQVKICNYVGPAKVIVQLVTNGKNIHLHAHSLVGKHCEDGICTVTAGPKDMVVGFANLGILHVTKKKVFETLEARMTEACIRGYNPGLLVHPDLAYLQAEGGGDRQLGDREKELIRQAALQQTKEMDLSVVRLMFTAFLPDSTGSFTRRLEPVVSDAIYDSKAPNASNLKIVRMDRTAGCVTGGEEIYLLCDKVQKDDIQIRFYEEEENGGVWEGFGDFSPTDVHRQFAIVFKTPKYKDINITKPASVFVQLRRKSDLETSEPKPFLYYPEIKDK

[7] = biological target: T6, GST-Nv-NF-kB (Ser allele) (Nematostella vectensis, UniProt A7UNT2 2-411)
T6 sequence: T2 sequence with Q21R, C66S, S207N, E215Q, V217A, E225K, A268E, D399E

Sequence	binding signal [1] [z-score]	binding signal [2] [z-score]	binding signal [3] [z-score]	binding signal [4] [z-score]	binding signal [5] [z-score]	binding signal [6] [z-score]	binding signal [7] [z-score]
CCGATTAACATCAAGGGGGGACTTGATGTTAATCGGGTCTTGATTCGCTTGACGCTGCTG	4.76	5.56	5.68	5.09	5.14	5.19	
CCGATTAACATCAAAAATTCACCTGATGTTAATCGGGTCTTGATTCGCTTGACGCTGCTG	1.56	2.59	1.24	5.78	2.74	4	
CCGATTAACATCAGACAACCCCCTGATGTTAATCGGGTCTTGATTCGCTTGACGCTGCTG	5.23	4.47	1.95	5.15	4.98	5.28	
CCGATTAACATCACTTCGGGAAATGATGTTAATCGGGTCTTGATTCGCTTGACGCTGCTG		2.8	2.89		2.16	1.48	1.97
CCGATTAACATCAAAATTTACCATGATGTTAATCGGGTCTTGATTCGCTTGACGCTGCTG				2.43	1.07	2.22	2.56
CCGATTAACATCAGTTTCCCAAATGATGTTAATCGGGTCTTGATTCGCTTGACGCTGCTG		2.56	2.19	1.2	1.17	1.81	3.42
CCGATTAACATCAAAATTTTTCCTGATGTTAATCGGGTCTTGATTCGCTTGACGCTGCTG			1.06	2.86	1.46	1.87	1.42
CCGATTAACATCAGAAAATACCATGATGTTAATCGGGTCTTGATTCGCTTGACGCTGCTG		1.12		3.11	1.58	1.63	1.7
CCGATTAACATCAAAATTTACCGTGATGTTAATCGGGTCTTGATTCGCTTGACGCTGCTG		1.63	1.05	3.37	2.12	2.17	3.7
CCGATTAACATCAAATTTCCGGGTGATGTTAATCGGGTCTTGATTCGCTTGACGCTGCTG			1.32		1.44	1.02	1.31
CCGATTAACATCAATTCCCAAAATGATGTTAATCGGGTCTTGATTCGCTTGACGCTGCTG		2.17	1.45	1.29	1.31	1.25	2.29
CCGATTAACATCAAGAATTTTCCTGATGTTAATCGGGTCTTGATTCGCTTGACGCTGCTG					1.12	1.25	1.03
CCGATTAACATCAGGATTTGCCCTGATGTTAATCGGGTCTTGATTCGCTTGACGCTGCTG		1.25			3.5	1.37	
CCGATTAACATCAGTTTGGGAAATGATGTTAATCGGGTCTTGATTCGCTTGACGCTGCTG		2.49	2.36		1.19	1.46	2.26
CCGATTAACATCAGAAATTGCCCTGATGTTAATCGGGTCTTGATTCGCTTGACGCTGCTG		1.33			2.44	1.68	
CCGATTAACATCAAAAATTACCATGATGTTAATCGGGTCTTGATTCGCTTGACGCTGCTG		1.73		3.14	1.73	2.52	3.14
CCGATTAACATCAAAAAAATTCCTGATGTTAATCGGGTCTTGATTCGCTTGACGCTGCTG		1.23		3.84	2.87	1.79	1.22
CCGATTAACATCACCACCACCCCTGATGTTAATCGGGTCTTGATTCGCTTGACGCTGCTG	1.55		2.34	1.39	1.75	2.36	
